From PubChem
A selection: hits, their analogues and other compounds. The true share with any hit is near 12%.
Arbovirus anti = antivirals against arbovirus infection; arbovirus infection cell-based antiviral screen; inhibition, % at 10 µM; 0.37% of 200,000 active; in the data active means inhibition above about 30%
CHOP inh = inhibitors of CHOP induction in ER stress response | CHO-K1 CHOP-promoter luciferase, tunicamycin-induced, 15-18 h | inhibition, % at 10 µM | 3.8% of 220,000 active;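 active means compounds that reduced the stress-induced luciferase reporter signal by more than about 70% of percent inhibition, limit read from the data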
WT yeast gro inh = growth inhibition of WT yeast, mitochondrial fusion screen; inhibition, % at 10 µM; mitochondrial fusion phenotypic screen, WT strain; 2.1% of 190,000 active; in the data active means inhibition above about 58%; tested in S. cerevisiae
Lmaj promast = Leishmania major promastigote growth inhibition; AID 1063; Leishmania major promastigotes, resazurin fluorescence viability; 9% of 200,000 active; inhibition, % at 10 µM; in the data active means inhibition above about 50%;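 further: promastigotes grown with compound for 44 hours at 28 °C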
Large screens that a line does not name were inactive.

Clc1cccc(-c2cc3nc4c(c(N5CCN(c6cnccn6)CC5)n3n2)CCCC4)c1	WT yeast gro inh 70, Lmaj promast 62
Oc1ccc(/C=C/c2cnccn2)cc1	none (no result: Arbovirus anti, WT yeast gro inh, Lmaj promast)
O=C(CN1CCN(c2ccccn2)CC1)Nc1ccccc1	none
O=C(NCc1ccncc1)C12CC3CC(CC(C3)C1)C2	none
COc1cccc(CN(C)c2nc(-c3cccs3)nc3ccccc23)c1	WT yeast gro inh 66, Lmaj promast 92
Cc1nc(SCC(=O)NCc2ccccc2)c2oc3ccccc3c2n1	CHOP inh 72
Nc1nnc(SCc2ccc(F)cc2)n1-c1ccccc1	none
CCC12CN3CC(CC)(CN(C1)C3c1ccc([N+](=O)[O-])o1)C2=O (stereo not given)	none
Cc1cc(Nc2c(C)n(C)n(-c3ccccc3)c2=O)n2c(nc3ccccc32)c1C#N	none
c1ccc(N2CC3CCc4ccccc4C3=N2)cc1 (stereo not given)	none (no result: Arbovirus anti, WT yeast gro inh, Lmaj promast)
O=C(C1CCCN(CCCc2ccccc2)C1)N1CCCCCC1 (stereo not given)	Lmaj promast 71
CCOc1ccc(CN2CCN(C3CCSCC3)CC2CCO)cc1 (stereo not given)	Lmaj promast 73.2
Cc1nc(SCC(=O)c2cccc([N+](=O)[O-])c2)n[nH]1	none
CCOc1ccc2nc3sc(C(=O)N4CCOCC4)c(N)c3cc2c1	Lmaj promast 93
CC(=O)N1CCN(C(=O)CSc2nc3c(cnn3-c3ccccc3)c(=O)[nH]2)CC1	none
COc1ccc(N(Cc2ccco2)C(=O)c2ccccc2F)cc1OC	Lmaj promast 59
O=c1cc(CSc2nc3ccccc3c(=O)[nH]2)c2ccc(O)cc2o1	none
CC(C)(C)c1cc(CCC(=O)NNC(=S)NC(=O)c2ccccc2)cc(C(C)(C)C)c1O	CHOP inh 109, Lmaj promast 97
Cc1nn(Cc2ccccc2)c(C)c1NC(=O)Cn1nc([N+](=O)[O-])c(Cl)c1C	none
Cc1ccc(C)c(N2CCN(C(=O)C3CCCCN3S(=O)(=O)c3ccc(F)cc3)CC2)c1 (stereo not given)	WT yeast gro inh 64.3
CCCCN1C=CC(=C2C(=O)c3ccccc3C2=O)C=C1	CHOP inh 94, Lmaj promast 53
O=C(Cc1ccccc1)NNc1ccc2ccccc2c1	Lmaj promast 96.1
O=C(C1=C[C@H](C2CC2)C[C@H](OCc2ccc(CO)cc2)O1)N1CCN(Cc2ccc3c(c2)OCO3)CC1	none
CCOc1ccccc1CN1CCN(Cc2[nH]c3ccccc3c2C)CC1CCO (stereo not given)	none
NNc1nc2c(Cl)ccc(Cl)c2s1	Lmaj promast 98
O=C(NC(=S)Nc1nc2c(s1)CSc1ccccc1-2)c1ccccc1	WT yeast gro inh 82.6
CCNC(=S)N/N=C(\C)c1cccc(OC)c1	none
COc1ccc(C(=O)NNC(=O)c2cc3cc(OC)ccc3oc2=O)cc1	none (no result: Arbovirus anti, WT yeast gro inh, Lmaj promast)
O=C(O)CCC(=O)N1CCc2cc(S(=O)(=O)N(CCc3ccccc3)Cc3ccccc3)ccc21	none
COc1ccc(OC)c(NC(=O)c2ccccc2NS(=O)(=O)c2cccc3cccnc23)c1	none
CCS(=O)(=O)Nc1ccc(C2=NN(S(C)(=O)=O)C(c3cccs3)C2)cc1 (stereo not given)	none
Cc1c(-c2ccccc2)oc2c(C(=O)OCC(=O)Nc3ccc(C(N)=O)cc3)cccc2c1=O	Lmaj promast 53.2
CC(C)OC(=O)c1cc(NC(=O)c2nn(C)cc2Br)cc(C(=O)OC(C)C)c1	none
CCCn1c(=O)c(C(=O)NNS(=O)(=O)c2ccc(C)cc2)c(O)c2ccccc21	CHOP inh 90.3
CCOc1cc(S(=O)(=O)n2ccc(C)n2)ccc1Br	none
NNC(=O)c1cccc(COc2ccc(Br)cc2)c1	WT yeast gro inh 73
CC1CCN(S(=O)(=O)c2cccc(C(=O)NNC(=O)c3ccco3)c2)CC1	none (no result: Arbovirus anti, WT yeast gro inh, Lmaj promast)
Cc1cccc(-n2c(=O)[nH]c3c(C(N)=O)nc(CC(C)C)nc32)c1	Lmaj promast 50
CCOC(=O)c1sc(NC(=O)CSc2n[nH]c(-c3ccncc3)n2)c(C#N)c1C	CHOP inh 85
CC(=O)C(Sc1nc(NC(C)(C)C)nc(N(C)C)n1)C(C)=O	CHOP inh 73
Clc1cccc(CSc2nccn2-c2ccccc2)c1	none
COc1ccc(NC(=S)N(CCCN2CCOCC2)C(C)c2cc3ccccc3o2)cc1 (stereo not given)	Lmaj promast 72
CCN(CC)S(=O)(=O)c1ccc(Oc2ccccc2)cc1	Lmaj promast 99 (no result: WT yeast gro inh)
COC(=O)Cn1c(=NC(=O)c2cc(-c3cccs3)nc3ccccc23)sc2cc(S(N)(=O)=O)ccc21	none
OC(CNCCC1C=Nc2ccccc21)Cn1c2ccc(Cl)cc2c2cc(Cl)ccc21 (stereo not given)	CHOP inh 109, WT yeast gro inh 98, Lmaj promast 100
Cc1ccc(C(=O)CSC2=C(C#N)C(c3ccco3)C3=C(CC(C)(C)CC3=O)N2)cc1 (stereo not given)	Lmaj promast 89.8
COc1ccc(NC(=O)CN(c2ccc(C(C)C)cc2)S(=O)(=O)c2c(C)noc2C)cc1OC	CHOP inh 70.5
c1ccc2c(c1)nc(N1CCCCCC1)c1ccccc12	none (no result: Arbovirus anti, WT yeast gro inh, Lmaj promast)
Cc1ccc(OCCN2C(=O)C(=O)c3cccc(C)c32)cc1	none
CCNc1nc(SCCOc2ccc(Br)cc2)nc(N(C)C)n1	Lmaj promast 58.0
COc1ccc(NC(=S)N(CCN(C)C)C(C)c2ccco2)cc1 (stereo not given)	Lmaj promast 51
CCOc1cc(/C=N/N=C(N)N)ccc1OCc1ccc(Cl)cc1	CHOP inh 108, Lmaj promast 100
COc1ccc(CC2(CO)CCN(Cc3cccnc3)CC2)cc1	Lmaj promast 89.3
COc1ccc(-c2csc(Nc3ccc(S(=O)(=O)Nc4cc(C)on4)cc3)n2)cc1	Arbovirus anti 30
O=c1oc(-c2cccs2)nc2sc3c(c12)CCC3	none
CC(C)(C)c1ccc(S(=O)(=O)O/N=C2/CCCCC2c2ccc([N+](=O)[O-])cc2[N+](=O)[O-])cc1 (stereo not given)	Lmaj promast 52.8
COC(=O)C1=C(C)N=c2s/c(=C3\C(=O)Nc4ccccc43)c(=O)n2C1c1ccccc1 (stereo not given)	CHOP inh 79
CCc1nnc(NC(=O)CSc2n[nH]c(-c3ccccc3O)n2)s1	none
C=CCn1c(O)c(N=NC(=S)Nc2ccc(OC)cc2)c2ccccc21	Lmaj promast 87.1
CC(CC(=O)Nc1cc([N+](=O)[O-])ccc1Cl)c1ccccc1 (stereo not given)	none
COc1ccc(CNC(=O)CN(C(=O)CCC(=O)Nc2ccccn2)c2cccc(C)c2)cc1	Lmaj promast 50
CC(C)(C)n1nnnc1C(c1ccc(F)cc1)N(Cc1ccc(F)cc1)Cc1ccco1 (stereo not given)	WT yeast gro inh 59
CSCCC(=O)Nc1cc(S(=O)(=O)N2CCOCC2)ccc1N1CCN(C)CC1	none
O=C(/C=C/c1ccccc1Cl)Nc1ccc2c(c1)C(=O)NC2=O	CHOP inh 94.4
Cc1cc(C)cc(NC(=O)c2nnn(Cc3cc(C)ccc3C)c2N)c1	CHOP inh 93
CCOC(=O)C1CCCN(CCC(C)c2ccccc2)C1 (stereo not given)	Lmaj promast 78
Cc1nc(N2CCC(C)CC2)c2c(C)c(C(=O)Nc3ccccc3C(F)(F)F)sc2n1	Lmaj promast 51
